Screens as filed in PubChem BioAssay.
In the library only some 1.5% were active in any assay of this set; here they are far more common.
ANO1 block: inhibitors of mouse TMEM16A calcium-activated chloride channel; AID 588511; normalized B-score (activity score, 25-100; higher = stronger inhibition) at 10 µM; Q8BHY3; actives 1.2% (n = 310,000); HEK293 TMEM16A/YFP iodide influx fluorescence, ionomycin;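 active means ratio plate-corrected score three or more library SD toward inhibition, starting fluorescence score within five deviations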;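 further: score derived from kinetic fluorescence span divided by baseline fluorescence per well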
ABCB6 inh 2: inhibitors of human ABC transporter ABCB6; Q9NP58; K562-ABCB6 porphyrin accumulation, flow cytometry, 1 h; active compounds read low; fluorescence ratio to DMSO, % at 10 µM; actives 0.19% (n = 360,000); AID 602162;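 active means fluorescence ratio to DMSO below 75%, the collection mean minus 3 SD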;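 further: signal is porphyrin accumulated inside mitochondria; 100% equals median channel fluorescence of DMSO control wells; lower ratio means ABCB6 inhibition with less porphyrin fluorescence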
hiPSC survival: hiPSC single-cell survival enhancement; ATPlite luminescence; 100% = ROCK inhibitor wells, 0% = DMSO; survival enhancement, % at 20 µM; actives 0.044% (n = 360,000); in the data active means survival enhancement above about 18%;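 further: cells exposed to compounds for 16 hours before the ATP read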
ANO1 activ: activators or potentiators of mouse TMEM16A chloride channel; Q8BHY3; HEK293 TMEM16A/YFP-H148Q/I152L, iodide quench fluorescence; active compounds read low; B-score at 10 µM; actives 0.3% (n = 340,000); AID 623877;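 active means fluorescence-ratio B-score plate-corrected deviation score at least 3 library SD below zero, with starting fluorescence score within 5 deviations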;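 further: channel opened by trigger with iodide after compound preincubation; score built on the fluorescence ratio of max minus min over baseline; more negative score means more quench and so TMEM16A activation or potentiation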
DAGLB inh: blocks human DAGLB lipase activity; Q8NCG7; inhibition, % at 5.17 µM; HEK293T DAGLB membrane lysate, EnzChek fluorogenic substrate; AID 504411; actives 0.059% (n = 340,000); in the data active means inhibition above about 34%;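 further: 0% = enzyme with vehicle and 100% = wells lacking enzyme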
Target sequence (Q8NCG7 whole entry, looked up): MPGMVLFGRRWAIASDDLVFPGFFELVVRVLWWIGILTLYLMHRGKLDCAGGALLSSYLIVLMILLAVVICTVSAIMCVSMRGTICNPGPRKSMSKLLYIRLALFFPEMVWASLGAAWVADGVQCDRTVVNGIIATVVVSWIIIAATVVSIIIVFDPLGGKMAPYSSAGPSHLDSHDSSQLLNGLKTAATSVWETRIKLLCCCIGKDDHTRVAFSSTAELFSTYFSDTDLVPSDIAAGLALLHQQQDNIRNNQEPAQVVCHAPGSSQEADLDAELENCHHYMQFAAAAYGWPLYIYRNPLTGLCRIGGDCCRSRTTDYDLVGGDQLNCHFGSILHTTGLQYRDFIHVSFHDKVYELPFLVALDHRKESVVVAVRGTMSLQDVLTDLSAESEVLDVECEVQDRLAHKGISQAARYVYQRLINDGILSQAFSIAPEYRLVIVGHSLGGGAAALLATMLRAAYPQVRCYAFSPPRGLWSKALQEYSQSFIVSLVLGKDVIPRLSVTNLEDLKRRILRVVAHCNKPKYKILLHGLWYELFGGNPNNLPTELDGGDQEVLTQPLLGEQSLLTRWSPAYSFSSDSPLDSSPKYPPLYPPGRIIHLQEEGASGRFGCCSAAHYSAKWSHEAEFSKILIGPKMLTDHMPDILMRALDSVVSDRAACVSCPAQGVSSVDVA
ABCB6 inh CP1: blocks the human ABCB6 transporter; shares compounds with ABCB6 inh 2; K562-ABCB6 porphyrin accumulation, flow cytometry, 1 h; active compounds read low; ratio response (% of DMSO), % at 10 µM; 700 tested, under 10 active;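 active means repeat-averaged ratio response below 75% of DMSO, the collection mean minus 3 SD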;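 further: median porphyrin fluorescence at 575 nm with 488 nm excitation from mitochondria; lower ratio means less porphyrin signal so ABCB6 inhibition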
* = called active by the depositor; i = inactive; nt = no result shown.

SMILES	ANO1 block	ABCB6 inh 2	hiPSC survival	ANO1 activ	DAGLB inh	ABCB6 inh CP1
CCOC(=O)CCc1c(C)c2ccc3c(c2oc1=O)CN(CCCO)CO3	i	87	-1	i	-1	nt
CC1(C(=O)NS(=O)(=O)c2ccc(C#N)cc2)CCN1C(=O)Cc1cc(F)ccc1F (stereo unspecified)	nt	104	0	nt	nt	99
O=C(O)C1CCN(S(=O)(=O)c2ccc(Cl)s2)CC1	nt	94	4	i	0	97
COCCn1c(SCC(=O)NNC(=O)c2ccccc2)nc2ccccc21	nt	101	3	i	-1	nt
O=C1[C@H]2[C@@H](c3ccc(F)cc3)N3C(=O)N(c4ccc(Br)cc4)C(=O)[C@@]3(Cc3ccc(Cl)cc3)[C@H]2C(=O)N1C1CCCCC1	i	100	1	i	0	nt
COc1ccc(NC(=O)CN2CCC(NC(=O)C3CCCCC3)CC2)cc1	i	68*	-1	i	-2	98
CC(C)c1ccc(CC(=O)N2CCC2(C)C(=O)NS(=O)(=O)c2ccc(F)cc2F)cc1 (stereo unspecified)	nt	99	-4	nt	nt	97
COc1ccc(C(=O)O)cc1S(=O)(=O)Nc1ccc(Oc2ccccc2)cc1	nt	99	0	i	3	nt
O=C(NCc1n[nH]c(=S)n1-c1cccc(Cl)c1)c1ccc(S(=O)(=O)N2CCCC2)cc1	i	33*	2	i	-2	104
O=C(C1CCCCC1)N1CCC(c2nc3c(nnn3Cc3c(F)cccc3Cl)c(=O)[nH]2)CC1	i	104	-2	i	3	101
Cc1ccc(C(=O)Nc2cc(C)nn2CCC#N)cc1	i	74*	0	i	1	97
c1ccc(OCCNc2ccn3nc(-c4ccccc4)cc3n2)cc1	nt	101	2	nt	nt	nt
Cc1onc(-c2ccccc2Cl)c1C(=O)NCC1CCCO1 (stereo unspecified)	i	74*	3	i	6	101
COC(=O)c1ccccc1NC(=O)c1noc2c1CC(C(C)(C)C)CC2 (stereo unspecified)	i	69*	-3	i	-1	100
Cc1cc(S(=O)(=O)NC2CCCCC2)ccc1OCC(=O)NCC1CCCO1 (stereo unspecified)	i	73*	1	i	-4	99
CCOC(=O)C1(CCOC)CCN(C/C=C/c2ccccc2OC)CC1	i	95	0	i	0	nt
Cc1cc(C)cc(N(C(=O)c2csnn2)C(C(=O)NC2CCCC2)c2cccnc2)c1 (stereo unspecified)	i	74*	0	i	0	100
COc1ccc(N(CC(=O)Nc2c(C)n(C)n(-c3ccccc3)c2=O)S(=O)(=O)c2ccc(C)cc2)cc1	i	72*	-1	i	2	100
COc1cc(CNC(=O)Nc2nnc([C@@H]3C[C@H](O)[C@@H](CO)O3)s2)cc(OC)c1OC	nt	98	-4	nt	nt	nt
Cc1ccc(OCC(=O)NNC(=O)c2ccc(F)c(S(=O)(=O)N3CCOCC3)c2)cc1C	nt	98	-2	nt	-3	nt
CCOc1ccccc1NC(=O)CSc1nc2[nH]ncc2c(=O)[nH]1	i	100	0	i	-2	nt
CS(=O)c1ccc(-n2c(=O)n(Cc3ccccc3)c(=O)c3[nH]cnc32)cc1 (stereo unspecified)	i	107	0	i	0	nt
COc1ccc(/C(O)=C/C(=O)C(=O)NNC(=O)c2ccccc2)cc1	i	99	-1	i	3	nt
COc1ccc(NC(=O)C2(C)Cc3c(-c4ccc(C(N)=O)cc4)ccnc3O2)cn1 (stereo unspecified)	nt	97	3	nt	nt	99
Cc1cc(NC(=O)c2cc(C)on2)n(-c2ccccc2)n1	i	72*	-2	i	-2	103
SMILES	ANO1 block	ABCB6 inh 2	hiPSC survival	ANO1 activ	DAGLB inh	ABCB6 inh CP1
Cc1noc(C)c1S(=O)(=O)N1CCC(C(=O)O)CC1	nt	100	-2	i	-3	99
CC1CCCCN1C(=O)CCC(=O)Nc1nnc(C2CCCCC2)s1 (stereo unspecified)	i	20*	0	i	2	102
O=C(Nc1ccc(Cn2cccn2)cc1)c1ccc(COc2ccc(Br)cc2)cc1	i	72*	-3	i	0	102
CCN(CC)CCNc1nc2c(c(=O)n(C)c(=O)n2C)n1C/C=C(/C)Cl	i	73*	1	i	-1	100
O=C(Nc1ccc2c(c1)OCO2)C1Cc2c(-c3ccc(Cl)cc3)ccnc2O1 (stereo unspecified)	nt	97	-2	nt	nt	97
CC(C)(O)C#Cc1ccc(CNC[C@H]2O[C@@H](n3cnc(C(N)=O)n3)[C@H](O)[C@@H]2O)s1	nt	100	4	nt	-2	nt
Cc1coc2c1c(C)cc1oc(=O)c(Cc3ccccc3)c(C)c12	i	66*	-1	i	-3	100
CCN(CC)C1=CC(=[N+]2CCCC2)CC(C)(C)C1	i	67*	-1	i	-3	103
CC(C)N1C(=O)c2ccccc2C1C(=O)NC1CCCCCC1 (stereo unspecified)	i	97	3	i	1	nt
CCOC(=O)c1sc2nc(C)cc(-c3ccccc3)c2c1N	i	71*	-1	i	-3	100
O=C(Oc1ccc(N(Cc2cccs2)C2=NS(=O)(=O)c3ccccc32)cc1)c1ccccc1	i	66*	1	i	0	100
CN(CC(=O)Nc1ccc(Cl)c(C(F)(F)F)c1)C(=O)C1CSC2(C)CCC(=O)N12 (stereo unspecified)	i	93	0	i	3	nt
CC(C)c1ccc(CC(=O)N2CCC2(C)C(=O)NS(=O)(=O)c2cccc(OC(F)F)c2)cc1 (stereo unspecified)	nt	95	-1	nt	nt	97
Cc1nn(Cc2c(F)c(F)c(F)c(F)c2F)c(C)c1NC(=O)c1c(-c2ccccc2)nn(-c2ccccc2)c1C	i	38*	-3	i	-2	98
Cc1cc(C)cc(NC(=O)c2cc3c(=O)n4ccccc4nc3s2)c1	i	91	-1	i	3	97
O=C1CN(S(=O)(=O)c2cc(Br)ccc2Br)CCN1	nt	99	0	i	-1	nt
O=C1N[C@@H](Cc2ccccc2)C(=O)N1CCN1CCOCC1	i	48*	-2	i	1	97
COc1ccc(CCN2CC(C(=O)Nc3cc(F)ccc3F)CC2=O)cc1OC (stereo unspecified)	i	101	0	i	1	nt
Cc1cccc(/C=C2\Sc3ccc(C(=O)N4CCC(C)CC4)cc3N(C)C2=O)c1	i	13*	0	i	-8	102
CCCS(=O)(=O)NC(=O)C1(C)CCN(C(=O)c2ccc(C(F)(F)F)cc2)C1 (stereo unspecified)	nt	70*	3	nt	nt	101
COc1ccccc1C1CCN(Cc2c(C)[nH]c3ccccc23)CC1	i	26*	0	i	1	102
Cc1ccc(F)c(S(=O)(=O)NC(=O)C2(C)CCN2C(=O)Cc2ccccc2Cl)c1 (stereo unspecified)	nt	94	0	nt	nt	100
